ALOX12 inh: inhibitors of human 12S-lipoxygenase ALOX12; purified 12hLO, xylenol orange hydroperoxide absorbance; Potency, µM (titrated, usually from 108 µM), inactives show at the top dose activity change, negative = inhibition, most hits filed as inhibitors; 1.1% of 580,000 active; AID 1671190; also: % is scaled to controls: 0 for no effect and ±100 for the full control effect
Target sequence (P18054 whole entry, looked up): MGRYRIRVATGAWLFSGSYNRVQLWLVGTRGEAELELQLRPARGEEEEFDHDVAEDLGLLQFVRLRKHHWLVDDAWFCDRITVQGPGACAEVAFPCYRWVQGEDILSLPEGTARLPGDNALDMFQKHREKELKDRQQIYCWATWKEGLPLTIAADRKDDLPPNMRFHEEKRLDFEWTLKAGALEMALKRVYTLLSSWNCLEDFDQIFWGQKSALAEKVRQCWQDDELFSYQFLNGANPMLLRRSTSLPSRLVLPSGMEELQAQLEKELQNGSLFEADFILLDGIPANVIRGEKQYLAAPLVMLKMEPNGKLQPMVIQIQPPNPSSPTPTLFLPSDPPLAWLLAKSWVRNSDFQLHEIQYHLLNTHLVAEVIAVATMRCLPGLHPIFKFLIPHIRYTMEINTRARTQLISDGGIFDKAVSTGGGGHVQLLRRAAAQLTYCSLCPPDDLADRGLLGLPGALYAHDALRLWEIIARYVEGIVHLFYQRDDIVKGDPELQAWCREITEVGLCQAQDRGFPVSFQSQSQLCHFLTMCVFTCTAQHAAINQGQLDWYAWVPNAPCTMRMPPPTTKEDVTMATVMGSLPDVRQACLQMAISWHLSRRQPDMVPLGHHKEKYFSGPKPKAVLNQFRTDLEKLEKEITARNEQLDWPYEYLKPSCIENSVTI
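Purified human 12hLO (150 nM final) in 25 mM Hepes, 0.01% Triton X-100, pH 7.0 was preincubated 15 min at room temperature with compound. Then 40 uM arachidonic acid was added, 30 min. Hydroperoxide was read by Fe-XO absorbance ratio 573/405 nm.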
ATXN viability: cell viability loss in ATXN counter-screen. AID 651635. Potency, µM (series often up to 56.7 µM), actives largely listed as cytotoxic. 0.49% of 400,000 active. S2 cells (HEK-293 line with an ATXN2-luciferase reporter) viability, CellTiter-Fluor protease fluorescence, 24 h; also: nearly all actives have a fitted effect of over 40% in size
TGFb inhibitor: inhibitors of TGF-b signaling | 1.2% of 410,000 active | HepG2 CAGA-GFP TGF-b/SMAD3 reporter, GFP fluorescence, 18 h; TGF-beta stimulated, 500 pg/mL final | Potency, µM (doses to about 46.1 µM), without a hit: at the highest dose activity, negative = inhibition, usual class: inhibitors; also: % is scaled to controls: 0 for no effect and ±100 for the full control effect; nearly all actives have a fitted effect of over 65% in size
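First, reporter cells (HEPG2 CAGA-GFP) rested 2 h at 37 degrees C. Next, compounds were pinned in and TGF-beta added to 500 pg/mL final. After 18 h, GFP was imaged per cell and summed per well.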
ATXN2 expr inh: inhibitors of ATXN2 expression; HEK-293 ATXN2-luciferase reporter, luminescence, 24 h; Potency, µM (doses to about 57 µM), for the others: top-dose activity change, negative = inhibition, actives largely listed as inhibitors; 0.72% of 360,000 active; AID 1745845; also: % is scaled to controls: 0 for no effect and ±100 for the full control effect; nearly all actives have a fitted effect of over 55% in size
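qHTS (up to 57 uM final) was run with 24 h compound exposure of reporter cells at 37 °C. Each well was multiplexed: SteadyGlo luminescence measured ATXN2-luciferase expression after a fluorogenic Gly-Phe-AFC viability readout (25 uM final).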
HepG2 tox: HepG2 cytotoxicity, counter-screen for TGF-b inhibitors; HepG2 CAGA-GFP viability, ATP luminescence, 18 h; Potency, µM (series often up to 46.1 µM), inactives show top-dose activity change, negative = cytotoxicity, hits mostly cytotoxic; 0.76% of 410,000 active
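CellTiter-Glo luminescence gave cytotoxicity after 18 hours at 37 degrees C. The cells were HepG2 CAGA-GFP in 1% FBS DMEM, stimulated with 500 pg/mL TGF-beta after compound addition. %Activity was normalised to no-cell wells (complete cell-killing) and DMSO (no toxicity), and curves were fitted and classified.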
Starred values were filed as active, the others as inactive; i = inactive; ? = inconclusive; . = no result shown; [ ] = dose if it differs, or a comment. Compounds with a hit are over-represented: about 2.7% of the library has one in this group of screens. Calls follow the shape of the dose curve; as a rule, active = well fitted curve in the direction sought with a large enough effect; inconclusive = small, poorly fitted or top-dose-only effect, or another doubt; inactive = no such curve, though single readings can be large; an effect the other way counts as inactive or inconclusive. Potency is read from the fitted curve at half-maximal effect.

SMILES	ALOX12 inh	ATXN viability	TGFb inhibitor	ATXN2 expr inh	HepG2 tox
OC(c1cccc(F)c1)c1ncc(-c2ccc(Oc3ccccc3)cc2)[nH]1 (stereo not given)	-12.6%	?	?	-23.1%	-74.4%
Cc1cc(Nc2cccc(F)c2)nc(NCc2ccccc2)n1	?	?	?	?	-79.9%
Cc1cccc(C(O)c2ncc(-c3ccc(Cl)cc3)[nH]2)c1C (stereo not given)	-7.9%	22.4µM*	?	-31.7%	-38.7%
CCS(=O)(=O)N1CCC(NC(=O)c2cccc(NC(=O)c3cccs3)c2)CC1	4.9%	.	.	.	.
Cc1ccc(C(=O)N/N=C\c2ccc(-c3ccc(Cl)c(Cl)c3)o2)cn1	0.0%	?	11.2µM*	?	-96.2%
O=C(NCCc1cccs1)c1cccc2c1CCN2C(=O)Nc1ccccc1	17.5%	.	.	.	.
COc1ccccc1NC(=O)CN1C(=O)C2(SCC(=O)N2c2cc(C)cc(C)c2)c2ccccc21 (stereo not given)	-10.0%	.	.	.	.
CCC(O)CC(C(=O)NNc1ccccc1)C(=O)NNc1ccccc1 (stereo not given)	11.2µM*	i	0.8%	-18.3%	1.7%
CC(=O)NNC(=S)Nc1ccccc1C(F)(F)F	66.7%	.	.	.	.
Cc1ccc(S(=O)(=O)NCCc2csc(-c3ccc(Cl)cc3)n2)cc1	?	i	11.2µM*	?	-36.4%
S=C(NNC(=S)NC1CCCCC1)NC1CCCCC1	-8.2%	.	.	.	.
O=C(c1ccccc1)N1CCN(Cc2ccccc2)CC1	?	i	-5.2%	-2.7%	-19.9%
CCN1CCN(c2ccc(NC(=O)c3ccc([N+](=O)[O-])o3)cc2Cl)CC1	0.0%	?	?	-11.3%	-6.1%
CCNS(=O)(=O)c1ccc(NC(=O)c2ccccc2OCC)cc1	?	i	17.3%	-7.3%	0.4%
CC(C)C(C)NC(=O)c1ccc(I)cc1 (stereo not given)	26.1%	.	.	.	.
CC1CCN(S(=O)(=O)c2ccc3c(c2)N(CC(=O)NCCc2ccc(Cl)cc2)C(=O)CO3)CC1	-12.6%	28.2µM*	12.6µM*	?	-23.9%
O=C(Nc1ccc(-c2csc(Nc3cccc(C(F)(F)F)c3)n2)cc1)c1ccccc1	-10.5%	?	?	?	-47.0%
C#CCOCCOCCOCCNc1nc(N2CCN(C(=O)CCCCCCCCCCNC(=O)Cn3cc(C[C@@H](C)O)nn3)CC2)nc(N2CCN(C(=O)CCCCCCCCCCNC(=O)[C@H](CCCN=C(N)N)n3cc(C[C@@H](C)CC)nn3)CC2)n1	.	20µM*	14.1µM*	?	-50.9%
CN(C)CCCN(C(=O)CCc1ccccc1)c1nc2c(F)cccc2s1	-26.5%	i	?	-28.6%	-69.7%
COC(=O)Cc1cc(=O)n2[nH]cnc2n1	6.31µM*	i	?	-6.9%	12.9%
C#CCOc1c(Br)cc(/C=C2/NC(=O)NC2=O)cc1OCC	-9.3%	.	.	.	.
OC1(c2ccc(Cl)c(C(F)(F)F)c2)CCN(CCCC(c2ccc(F)cc2)c2ccc(F)cc2)CC1	?	17.8µM*	.	15.8µM*	.
CN(C)c1ccc(-c2ccc3ncnc(N(C)Cc4ccco4)c3c2)cc1	-6.3%	.	.	.	.
COc1ccc(C2CC(=O)N3CN(C4CCCCC4)CSC3=C2C#N)cc1 (stereo not given)	?	i	0.2%	4.0%	2.6%
CN(C)CCCNc1oc(/C=C/c2cccs2)nc1C#N	-27.3%	.	.	.	.
SMILES	ALOX12 inh	ATXN viability	TGFb inhibitor	ATXN2 expr inh	HepG2 tox
Cc1nn(C)c(C)c1CN1C[C@@H](COCC2CC2)[C@H](c2ccccn2)C1	77.4%	.	.	.	.
Cc1cc(C)c(C#N)c(SCCS(=O)(=O)c2ccc(Cl)cc2)n1	-4.1%	i	2.5%	-27.1%	8.8%
CNC(=S)N/N=C/c1cc(C)ccc1C	?	?	-17.4%	.	-8.8%
CCOC(=O)c1c(-c2ccccc2)oc2cc(CN(C)C)c(O)c(CN(C)C)c12	-25.9%	i	-4.8%	14.1µM*	-47.7%
CCOC(CC)C(=O)NCC1CCN(Cc2cccs2)CC1 (stereo not given)	31.8%	.	.	.	.
N#Cc1ccc(/C=N/Nc2ccccc2Cl)cc1	10µM*	.	.	.	.
COC(=O)C1=C(C)NC(=O)/C1=C\c1cc(C)n(-c2cc(C)cc(C)c2)c1C	39.8µM*	i	?	-4.8%	3.6%
CC1(C)CC(=O)c2cc(C#N)c(=O)n(-c3ccc(F)cc3)c2C1	5.9%	.	.	.	.
O=C(COc1ccc(Cl)cc1)N/N=C/c1cccc2cccnc12	1.9%	i	?	25.1µM*	5.8%
COc1cccc(-n2c(SCc3cc(=O)oc4cc(O)c(O)cc34)nc3ccccc3c2=O)c1	7.08µM*	i	-19.9%	-24.0%	-78.5%
Cc1ccc2nc(-c3ccc(Cl)cc3)c(Cc3cccc(Cl)c3)n2c1	0.0%	28.2µM*	.	?	.
O=C(/C=C/c1ccc(-c2ccccc2Cl)o1)c1ccc2ccccc2c1	1µM*	.	.	.	.
CC1CCN(C(CNC(=O)c2ccccc2SC(F)F)c2cccs2)CC1 (stereo not given)	31.6µM*	.	.	.	.
Cc1ccc(NC(=S)NNC(=S)Nc2ccc(C)cc2C)cc1	35.5µM*	i	-18.8%	-0.3%	-26.1%
O=C1Nc2ccccc2/C1=C/C(=O)c1cccs1	?	?	?	?	14.1µM*
CCOc1ccccc1/C=N/NC(=O)c1c(C)nc2ccc(Br)cn12	16.3%	i	0.0%	-19.6%	-15.2%
COc1cccc(NC(=O)N2[C@@H]3CC[C@H]2CC(NC(=O)c2cnc(C)cn2)C3)c1 (stereo not given in full)	44.3%	.	.	.	.
O=C(O)/C(=C\c1c(C(=O)O)[nH]c2cc(Cl)cc(Cl)c12)c1ccccc1	35.5µM*	i	-2.5%	-9.0%	-25.4%
COC(=O)c1ccc(NCc2cc(O)ccc2O)cc1O	5.01µM*	.	?	?	-7.6%
Cc1c(C(=O)O)cccc1-c1ccc(/C=N/n2cnnc2)o1	-9.2%	i	0.0%	19.5%	-3.2%
O=S(=O)(/N=C(/Nc1cccc2ccccc12)c1ccccc1)c1cccs1	169.0%	i	0.0%	7.9%	0.6%
CCOC(=O)C(NC(=O)/C=C/c1cc(Cl)c(OC)c(OC)c1)C(=O)OCC	10.4%	.	.	.	.
CC(=O)c1ccc(Nc2nc(C(N)Cc3ccc(C(F)(F)F)cc3)cs2)cc1 (stereo not given)	-16.4%	i	?	0.0%	-93.9%
COc1cc(CN2CCC(C(=O)N3CCN(c4ccccc4F)CC3)CC2)cc(OC)c1O	2.51µM*	i	20.5%	-0.1%	-45.5%
CCC(C)NC(=O)CN1C(=O)N(c2ccc(C(C)C)cc2)S(=O)(=O)c2ccccc21 (stereo not given)	-1.8%	.	.	.	.
SMILES	ALOX12 inh	ATXN viability	TGFb inhibitor	ATXN2 expr inh	HepG2 tox
COc1cc(OC)c(C(=O)/C=C/c2ccccc2)c(O)c1O	?	?	-2.7%	-18.8%	-26.8%
CC1=CN2C(=N)/C(=C/c3ccc([N+](=O)[O-])o3)C(=O)N=C2S1	44.7µM*	.	-0.1%	-2.9%	-55.1%
O=C(N[C@@H]1CN(Cc2ccc(F)cc2F)C[C@H]1CO)c1ccccc1	28.2µM*	.	.	.	.
Cc1cc(O)c(C(C)C)cc1N=Cc1ccccc1[N+](=O)[O-]	?	?	3.9%	17.8µM*	-3.6%
O=C(CN1C(=O)/C(=C\c2ccco2)SC1=S)Nc1ccc(O)cc1C(=O)O	25.1µM*	?	6.1%	.	11.0%
Cc1ccc(Nc2nc(N)c3ccccc3n2)cc1Cl	?	?	?	.	-77.9%
O=S(=O)(Nc1ccc(F)cc1Cl)c1ccc(-c2cnc(C3CC3)o2)cc1	11.4%	i	14.1µM*	.	-53.6%
COc1ccc(C(=O)NN(C)c2nc(-c3ccccc3)nnc2C(F)(F)F)cc1	-21.4%	i	15.0%	-13.3%	0.5%
CC(C)N1CCC(CNC(=O)Nc2ccccc2F)C1 (stereo not given)	8.0%	.	.	.	.

Screening results deposited in PubChem by National Center for Advancing Translational Sciences (NCATS).
